SMARCA2 activ: SMARCA2 (BRM) function activators, primary screen, cell-based, luminescence, high throughput; hit rate 1% among 370,000; MG213 cells, MMTV-luciferase reporter, dexamethasone, overnight; activation, % at 9.1 µM; AID 652017, 2013; in the data active = activation above about 7.8%;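 note: 0% = vehicle wells and 100% = reference activator wells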
HSF1 inh: HSF1 inhibitors in luciferase reporter cells, primary screen, cell-based, NIH3T3, luminescence; AID 2098, 2009; activity change, negative = inhibition, % at 7.5 µM (by protocol); hit rate 0.77% among 300,000; NIH3T3-HGL HSE-luciferase, MG132-induced, luminescence 8 h; active compounds read low;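 active = more than half of replicate wells show activity change below -50%, luminescence cut by over half; inconclusive = some wells, but at most half, below -50%; inactive = no replicate well below -50%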;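 note: luciferase reports HSF-1 transcriptional activity via heat shock element; 0% = median of DMSO wells and -100% = zero luminescence signal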
MITF act: activators of MITF-driven TRPM1 promoter reporter, primary screen, cell-based, SK-MEL-5, luciferase, single point. SK-MEL-5 TRPM1-promoter luciferase, 24 h; % of positive control, neutral wells = 0. activation, % at 12.5 µM. hit rate 0.75% among 300,000;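 active = mean activation of at least 80% with every replicate also reaching 80%; inconclusive = mean reaches 80% but some replicate falls short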;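 note: 0% = neutral control wells and 100% = parthenolide positive control wells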
esBAF inh: Bmi1 luciferase reporter increase in mESCs, primary screen, esBAF inhibitor project, mouse ES cells, Bmi1 luciferase knock-in, single point; reporter increase, % at 12.5 µM; 24 h; 100% = twice the neutral-well signal; hit rate 2% among 350,000; in the data active = activation above about 40%; inconclusive = no clear call, values can overlap the other calls;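 note: 0% = median of the plate's neutral control wells and 100% = double that signal; a rise in the Bmi1 reporter signal indicates esBAF inhibition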
Wnt act: Wnt/beta-catenin pathway activators, primary screen, cell-based, plate reader, single point | Wnt/beta-catenin reporter cell assay, activator | activation, % at 9.35 µM | hit rate 1.2% among 300,000; in the data active = activation above about 30%, passing the limit was not always enough; inconclusive = no clear call, values can overlap the other calls;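 note: 0% = neutral control wells and 100% = positive control wells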
HSF1 activator: HSF-1 activators, primary screen, NIH3T3-HGL cells, MG132 stress, luminescence, single point; NIH3T3-HGL HSF-1 luciferase reporter, 8 h; 100% = twice DMSO control signal; hit rate 1.7% among 300,000; activation, % at 9 µM;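 active = mean replicate activation of at least 50% with a set share of replicates each reaching 50%; inconclusive = only one of those two conditions met; inactive = mean below 50% and too few replicates reaching it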;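 note: 0% = median of the neutral control wells and 100% = twice that signal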
The depositor's hits bear a star; ? = inconclusive; / = no result shown. Rows were chosen to be rich in hits. Some 4.3% of all compounds tested hit in one or more screens of this group.

SMILES	SMARCA2 activ	HSF1 inh	MITF act	esBAF inh	Wnt act	HSF1 activator
CN(C)c1cccc(C(=O)NCC(c2ccco2)N(C)C)c1 (centres undefined)	-1	-3	29	40*	10	-7
CC(=O)N(C)C[C@H]1Oc2cc(C#Cc3ccncc3)ccc2S(=O)(=O)N([C@@H](C)CO)C[C@H]1C	/	/	/	-7	/	/
Cc1noc(C)c1NC(=O)N[C@H]1CC[C@H](CCNC(=O)C2CCOCC2)O[C@@H]1CO	/	/	/	1	/	/
Cc1cc(NC(=S)NC(=O)/C=C/c2ccc(S(=O)(=O)N3CCOCC3)cc2)ccc1Br	-3	85	-7	/	-4	100*
C[C@H]1CN([C@@H](C)CO)C(=O)c2cc(NC(=O)c3ccncc3)ccc2O[C@H]1CN(C)C(=O)Nc1cccc2ccccc12	/	/	/	0	/	/
CC(C)CC#Cc1ccc2c(c1)O[C@H](CN(C)C(=O)c1cccc(F)c1)[C@@H](C)CN([C@@H](C)CO)S2(=O)=O	/	/	/	-4	/	/
CC=Cc1ccc2n(c1=O)C[C@H]1[C@H](CO)[C@@H](C(=O)NCC3CCCCC3)[C@@H]2N1C(=O)CC (mixture of isomers)	/	/	/	0	/	/
CCOC(=O)CCS(=O)(=O)c1nc(-c2ccccc2)cc(C(F)(F)F)n1	/	?	-85	-23	/	12
N#CC1=C(SCC(=O)Nc2ccccc2)NC(=O)CC1c1ccco1 (centres undefined)	4	-6	54	79*	/	-12
COc1ccc(-c2cnc3c(c2)C(=O)N([C@H](C)CO)C[C@@H](C)[C@H](CN(C)C(=O)Cc2cccnc2)O3)cc1	/	/	/	-1	/	/
Cn1c(N)c(C(=O)COC(=O)Cc2c(F)cccc2Cl)c(=O)n(C)c1=O	-2	/	-6	-4	-2	/
C[C@@H]1CCCCO[C@H](CN(C)S(=O)(=O)c2ccc(Cl)cc2)[C@@H](C)CN([C@@H](C)CO)C(=O)c2cc(NC(=O)c3ccncc3)ccc2O1	/	/	/	0	/	/
c1ccc2c(c1)nnn1c3ccccc3nc21	/	29	/	/	/	62*
O=C(CBr)c1ccc([N+](=O)[O-])c(CS(=O)(=O)c2ccc(Cl)cc2)c1	-1	53	-7	-2	1	60*
O=C(Nc1ccc2c(c1)OCCO2)N1CCN(Cc2ccccc2)CC1	8	-32	59	55*	25	-38
Nc1ccccc1C(=O)NCc1ccc(F)cc1	-2	2	-9	6	0	-1
CCSC1(SCC)N=C(N)C2(C#N)C(c3ccccc3)NC3=C(CCC3)C12C#N (centres undefined)	0	21	-8	5	/	29
CCOC(=O)N1CCN(c2ccc(C(F)(F)F)cn2)CC1	7.9*	-4	15	0	-1	18
Cc1nc(N)sc1N=Nc1ccccc1C(F)(F)F	7	8	159*	?	28	17
CCS(=O)(=O)N[C@@H]1CC[C@@H](CC(=O)NC2Cc3ccccc3C2)O[C@@H]1CO	/	/	/	6	/	/
Cc1ccc(-c2nnc(SCC(=O)Nc3ccccc3F)o2)cc1	-3	-54*	-76	-80	-11	-60
CCOC(=O)Nc1ccc2c(c1)C(=NO)c1ccccc1-2	7	/	41	/	55*	/
Nc1nc(N)nc(-c2cccc(Br)c2)n1	-1	/	41	38	36*	/
Cc1ccc2cccc(NC(=S)NC(=O)c3ccccc3)c2n1	-1	-4	/	17	5	5
COc1ccc(-c2nc3n(c(=O)c2C#N)CCS3)cc1	-3	-7	-2	/	3	9
SMILES	SMARCA2 activ	HSF1 inh	MITF act	esBAF inh	Wnt act	HSF1 activator
Cc1ccc(C2OCC3(CO2)COC(c2ccc(C)cc2)OC3)cc1 (centres undefined)	-3	-8	0	/	-1	-8
O=C(N[C@H]1CC[C@H](CCNC(=O)C2CC2)O[C@H]1CO)c1ccccn1	/	/	/	-1	/	/
O=C(NNC(=O)c1cc(-c2ccc(Cl)c(Cl)c2)nc2ccccc12)Nc1ccccc1	1	43	12	/	/	56*
O=C(Nc1ccccc1)C1=C(c2ccccc2)S(=O)(=O)CCS1(=O)=O	-10	-62*	-80	/	-2	-68
CCC(=O)N1C[C@H](O)COC[C@@H]2O[C@H](CC(=O)NCc3cc(F)cc(F)c3)CC[C@H]21	/	/	/	2	/	/
COc1ccc(C(=O)Nc2ccc3c(c2)C(=O)N(C)C[C@@H](OC)[C@@H](C)CN(C(C)=O)[C@H](C)CO3)cc1	/	/	/	1	/	/
O=C(COc1ccccc1Cl)NC(=O)NC1CCCCC1	1	0	58	12	4	14
Cc1ccc(NC(=O)c2cc(NC(=O)c3ccco3)ccc2N2CCOCC2)cc1	2	-64*	9	0	-2	-72
O=C(Nc1cccc(-c2cn3c(n2)SCC3)c1)c1ccc2c(c1)OCO2	0	9	19	49*	9	16
CN(C)c1ccc(NC(=S)NC(=O)/C=C/c2ccc(Cl)cc2)cc1	5	13	57	46*	27	13
CCOC(=O)Cn1nc(C)c(NC(=O)COc2ccc([N+](=O)[O-])cc2)c1C	-3	-53*	-4	/	-1	-63
O=C(C[C@@H]1C=C[C@H](NC(=O)Nc2cc(F)ccc2F)[C@H](CO)O1)Nc1ccccc1	/	/	/	0	/	/
Cc1cc2nc3c(=O)n(CCc4ccccc4)c(=O)[nH]c3nc2cc1N	1	20	/	/	-2	59*
O=C1c2ccccc2C(=O)N1CCOc1ccccc1Cl	2	31	86*	?	24	71*
CC(=O)Nc1nc(-c2ccc3c(c2)OCO3)cs1	0	3	65	39	53*	28
COc1cc(/C=N/Nc2ccc(C(=O)O)cc2)ccc1O	1	-25	-16	/	7	-35
CC1CCCC(C)N1C(=O)CSc1nc2ccccc2s1 (centres undefined)	1	10	/	75*	/	17
Cc1ccccc1C1=NC(c2ccc(F)cc2F)ON1 (centres undefined)	0	23	61	48*	/	20
CCNC(=S)N/N=C/c1ccc(-c2ccccc2)o1	2	49	25	/	/	81*
CCOc1ccc(NC(=O)c2ccc(CC)s2)c([N+](=O)[O-])c1	-2	19	79	50*	5	30
CSc1ncc(-c2ccccc2)cn1	1	2	41	/	6	6
CCc1ccc(CNc2ccc3c(c2)ncn3C(C)(C)C)cc1	-1	-7	35	51*	29	-15
O=C(c1ccc([N+](=O)[O-])s1)N1CCN(c2cccc(Cl)c2)CC1	-2	-52*	-59	/	-2	-59

Assay outcomes: PubChem BioAssay, several laboratories
